# FMDV inh: foot and mouth disease virus antiviral activity; AID 1159524; FMDV antiviral cell-based qHTS; Potency, µM (highest dose often 57.9 µM), for the others: at the highest dose activity change, negative = inhibition, actives largely listed as inhibitors; 410,000 compounds, 1.2% hits; calls by dose curve; tested in HEK293T cells; further: read-out not given here; potency means the concentration at half of the fitted maximal effect; on the % scale 0 is the no-effect control and ±100 the full control effect; nearly all actives have a fitted effect of over 45% in size
# Shiga toxin inh: blocks Shiga toxin action in Vero cells; Vero cells, Shiga toxin protein synthesis inhibition reporter; inhibition, % at 38.7 µM; 290,000 compounds, 9.2% hits; AID 2315; in the data active means inhibition mostly above about 28%, no sharp cut-off; inactive means mostly below about 43%; further: 0% is about no effect
# Cycloheximide cs: counter-screen for Shiga toxin inhibitors: cycloheximide protein synthesis inhibition; cell reporter, cycloheximide protein synthesis inhibition counterscreen; max response, %; 300,000 compounds, 12% hits; AID 2314; in the data active means max response mostly above about 13%, no sharp cut-off; inactive means mostly below about 14%; further: read at 38.3 µM for the half of the compounds with a filed dose; 0% is about no effect
# Sm TGR block: S. mansoni TGR enzyme inhibition. purified TGR, DTNB reduction, TNB absorbance 405 nm. 360,000 compounds, 3% hits. Potency, µM (highest dose often 114 µM), without a hit: top-dose activity change, negative = inhibition, hits mostly inhibitors. Q962Y6; active means well fitted inhibition curve with a large enough effect; inconclusive means small, poorly fitted or top-dose-only effect; inactive means no such curve, though single readings can be large or run the other way; further: potency means the concentration at half of the fitted maximal effect; on the % scale 0 is the no-effect control and ±100 the full control effect; nearly all actives have a fitted effect of over 60% in size
#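 Kinetic colorimetric format: TGR-catalysed, NADPH-driven DTNB reduction monitored via TNB absorbance. Enzyme dispensed at 20 nM; compound exposure 15 min at room temperature before reaction start.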
# * = called active by the depositor; ? = inconclusive; · = not tested or not shown. A selection: hits, their analogues and other compounds. The true share with any hit is near 12%.
SMILES,FMDV inh,Shiga toxin inh,Cycloheximide cs,Sm TGR block
CCOc1cccc(N2C(=O)CC(N3CCN(c4nc5ccccc5s4)CC3)C2=O)c1 (stereo unspecified),?,-2,1,?
CCOc1ccc(NC(=O)Cc2ccc(NC(=O)N3CCCCc4ccccc43)cc2)cc1,4%,·,·,-6%
Clc1ccc(-c2c[nH]c3ccccc23)nn1,9%,50,5,3%
CCN(C(=O)Cn1cc(C(=O)c2ccc(F)cc2)c(=O)c2ccc(C)nc21)c1cccc(C)c1,-16%,·,·,1%
CCc1nc2c(sc3nc4c(cc32)COC(C)(C)C4)c(=O)n1Cc1ccco1,?,26,14,?
COc1ccc(C2CC(c3ccc(Cl)cc3)=NN2C(C)=O)cc1 (stereo unspecified),19%,30*,34*,0%
Cc1ccc(OCC(=O)N2CCN(Cc3ccc4c(c3)OCO4)CC2)cc1,?,-1,-1,-3%
CN(Cc1cccs1)C(=O)/C=C/c1ccccc1[N+](=O)[O-],80%,69*,31,0%
Cc1ccc(S(=O)(=O)NCC(=O)NCC(=O)NC(C)c2ccccc2Br)cc1C (stereo unspecified),-30%,5,-4,1%
O=[N+]([O-])c1ccc(Sc2cccc3cccnc23)c([N+](=O)[O-])c1,?,13,19*,-11%
Cc1cc2c(s1)c1cnn(Cc3ccccc3)c(=O)c1n2C,·,-5,-4,·
COC(=O)c1ccc(NC(=O)CCc2c(C)nn(-c3ccc(N4CCCCC4)nn3)c2C)cc1,31%,·,·,0%
COC(=O)c1ccccc1NC(=O)c1nn(C)c2c1COc1ccccc1-2,0%,·,·,7.1µM*
CCCCCCOc1ccc(/C=C/C(=O)N2CCOCC2)cc1OC,3%,-5,-3,4%
COc1cccc(-n2c(=O)c3cc(OC)c(OC)cc3n(CC(=O)Nc3ccccc3)c2=O)c1,11%,·,·,2%
CC1(C)C(c2ccccc2)=NC(c2ccc(Br)cc2)N1O (stereo unspecified),4µM*,15,1,1%
Fc1ccccc1-c1nc(NCc2ccco2)c2ccccc2n1,-29%,-8,-2,10%
CC(C)C[C@H]1C(=O)N2CCCC2[C@]2(O)O[C@](NC(=O)[C@@H]3C=C4c5cccc6[nH]cc(c56)CC4N(C)C3)(C(C)C)C(=O)N12 (stereo partly specified),-13%,-9,-1,10µM*
COc1ccc(OCC(=O)Nc2ccc3c(c2)CCC3)cc1,27%,·,·,0%
Cc1ccc(NC(=O)c2ccc3c(=O)n4nc(Nc5ccccc5C)sc4nc3c2)cc1C,-19%,·,·,0%
OC1CCN(Cc2ccc3ccccc3c2)CC1,1%,-13,-3,-15%
Oc1cc2c(cc1O)[C@H]1c3ccccc3CN[C@@H]1CC2,·,-13,-3,8.9µM*
Cc1noc2ncnc(N3CCCC(C(=O)NC(C)C)C3)c12 (stereo unspecified),-16%,·,·,-2%
O=C(NC1CCCC1)C(c1cc2c(cc1[N+](=O)[O-])OCO2)N1CCCC1 (stereo unspecified),25%,66*,18*,24%
O=C(Oc1ccc(=O)n(-c2ccccc2)n1)c1cccc(Cl)c1,-23%,21,0,16µM*
SMILES,FMDV inh,Shiga toxin inh,Cycloheximide cs,Sm TGR block
O=C(Cc1ccc(F)cc1)Nc1ccc(F)c([N+](=O)[O-])c1,1%,-13,-1,4%
COc1cccc(NC(=O)CN(C)CC(=O)Nc2ccc3c(c2)OCO3)c1,-8%,·,·,·
CCCC(=O)NC(Oc1ccc(Cl)cc1Cl)C(Cl)(Cl)Cl (stereo unspecified),·,-5,-2,32µM*
COC(=O)C1=C(c2cccc(C#N)c2)C[C@@H]2CC[C@H]1N2C(=O)NCc1ccco1,-24%,·,·,35µM*
O=C(CSc1ccccn1)Nc1cccc([N+](=O)[O-])c1,35%,34*,32*,5%
O=C(c1cccc(Cn2cccn2)c1)N1CCC(n2c(C3CCCO3)nc3cc(C(F)(F)F)ccc32)CC1 (stereo unspecified),-7%,·,·,·
CC1=NC(=O)C(N=Nc2cccc(C(=O)O)c2)N1c1ccccc1 (stereo unspecified),8.9µM*,104*,35*,37%
CC(=O)N1N=C(c2ccc(C)o2)CC1c1ccc(Br)cc1 (stereo unspecified),10%,87*,43*,-35%
CCC(=NCCc1c[nH]c2ccccc12)c1c(O)n(C)c(=O)n(C)c1=O,16µM*,-21,-4,-5%
Cc1c(C(=O)Nc2ccccc2[N+](=O)[O-])csc1-c1ccccc1,-6%,97*,34*,1%
CC(Oc1ccc(Cl)cc1Cl)c1nc(-c2ccc(NC(=O)c3ccncc3)cc2)no1 (stereo unspecified),16µM*,-11,8,-6%
NS(=O)(=O)c1cc(C(=O)Nc2ccc3c(c2)CCC3)ccc1Cl,11%,89*,20*,2%
O=C(NCc1ccco1)C(=O)NCc1ccccc1Cl,56%,24,30*,-5%
COc1ccc(C2CC(c3ccc(C)o3)=NN2C(C)=O)cc1 (stereo unspecified),33%,97*,21*,1%

# Source: PubChem BioAssay
